# In PubChem BioAssay (NCI):
# Compounds without any hit were thinned out: in the full panel of roughly 79,000, 15% have a hit. Values without a mark were called inactive. The source made the active and inactive calls. No stated cut-off is given here; in the data, active means growth inhibition above about 70%; inactive means the rest.
# How the values were obtained:
# [1] = NCI Yeast Anticancer Drug Screen. Data for the rad52 strain (AID 147);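 further: 0% = growth of vehicle-treated control cultures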; conditions: S. cerevisiae rad52 mutant growth inhibition, hits give high values
# Outline: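 Growth of repair-deficient yeast cells was compared between compound-treated and vehicle-treated cultures to give percent inhibition.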
# [2] = NCI Yeast Anticancer Drug Screen. Data for the wt1 strain (AID 149);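 further: 0% = growth of vehicle-treated wt1 cultures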; conditions: S. cerevisiae wt1 strain (SPY 50644) growth inhibition, hits give high values
# Outline: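 Growth inhibition read against vehicle controls after compound exposure of the wt1 yeast strain.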
# [3] = NCI Yeast Anticancer Drug Screen. Data for the rad50EPP+ strain (AID 151);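 further: 0% = growth of vehicle-treated control cultures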; conditions: S. cerevisiae rad50 mutant strain, hits give high values
# Outline: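 Measured: growth inhibition of rad50EPP+ yeast. Reference: vehicle-treated controls. Screen uses strains with defined genetic alterations in DNA damage repair or cell cycle control.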
# [4] = NCI Yeast Anticancer Drug Screen. Data for the mgt1 strain (AID 153); conditions: S. cerevisiae mgt1 mutant growth inhibition, hits give high values
# Outline: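 Compounds were applied to mgt1 mutant yeast, and growth was then compared against vehicle-treated control cultures to give percent inhibition.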
# [5] = NCI Yeast Anticancer Drug Screen. Data for the rad50 strain (AID 155);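 further: 0% = growth of vehicle-only cultures of the same strain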; conditions: S. cerevisiae rad50 strain growth inhibition, hits give high values
# Outline: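 Readout: growth inhibition relative to vehicle-treated cultures. Compound exposure was carried out in a genetically defined yeast strain deficient in DNA damage repair.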
# [6] = NCI Yeast Anticancer Drug Screen. Data for the mec2-1 strain (AID 157); conditions: S. cerevisiae mec2-1 strain, hits give high values
# Outline: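 Compounds were applied to mec2-1 yeast cells. Their growth was then compared with that of vehicle-treated cultures to give growth inhibition.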
# [7] = NCI Yeast Anticancer Drug Screen. Data for the rad14 strain (AID 159);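 further: 0% = growth of vehicle-treated control cultures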; conditions: S. cerevisiae rad14 strain growth inhibition, hits give high values
# Outline: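 Growth inhibition vs vehicle controls; genetically altered yeast strain (DNA damage repair defect) treated with test compounds.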
# [8] = NCI Yeast Anticancer Drug Screen. Data for the sgs1 mgt1 strain (AID 161);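 further: 0% = growth of cultures given vehicle only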; conditions: S. cerevisiae sgs1 mgt1 strain, hits give high values
# Outline: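 Percent growth inhibition was derived by comparing compound-exposed mutant yeast with vehicle-exposed cultures. The strain carries alterations in DNA damage repair.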
# [9] = NCI Yeast Anticancer Drug Screen. Data for the CLN2oe strain (AID 163);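 further: 0% = growth of vehicle-only control cultures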; conditions: S. cerevisiae CLN2oe strain, hits give high values
# Outline: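 Cells of an engineered yeast line with disturbed cell-cycle regulation are treated with compound. Inhibition of growth is then calculated relative to the vehicle-treated reference.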
# [10] = NCI Yeast Anticancer Drug Screen. Data for the cln2 rad14 strain (AID 165);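 further: 0% = growth equal to vehicle treated cultures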; conditions: S. cerevisiae cln2 rad14 strain, hits give high values
# Outline: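 Strain: cln2 rad14 yeast, altered in cell cycle control and DNA damage repair. Read-out: growth inhibition vs vehicle.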
# [11] = NCI Yeast Anticancer Drug Screen. Data for the bub3 strain (AID 167); conditions: S. cerevisiae bub3 mutant strain, hits give high values
# Outline: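 Readout: yeast growth inhibition, expressed relative to vehicle-only wells. The test organism is a mutant strain from a panel with lesions in DNA repair or checkpoint genes.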
# [12] = NCI Yeast Anticancer Drug Screen. Data for the wt2 strain (AID 169);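 further: 0% = growth of vehicle-treated yeast cultures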; conditions: S. cerevisiae wt2 strain growth inhibition, hits give high values
# Outline: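 Growth of compound-treated yeast is measured and expressed as inhibition relative to vehicle-only controls.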
# [13] = NCI Yeast Anticancer Drug Screen. Data for the mlh1 strain (AID 171);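 further: 0% = growth of vehicle-treated control cultures of the same strain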; conditions: S. cerevisiae mlh1 strain growth inhibition, hits give high values
# Outline: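 Test agents were incubated with yeast bearing a defined DNA damage repair or cell cycle control alteration; values are growth inhibition normalised to vehicle-treated cultures.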
# [14] = NCI Yeast Anticancer Drug Screen. Data for the sgs1 strain (AID 173);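 further: 0% = growth of vehicle-only control cultures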; conditions: S. cerevisiae sgs1 mutant, hits give high values
# Outline: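 Strain with an altered DNA repair or cell cycle pathway exposed to compound. Growth then measured. Value = inhibition versus vehicle control.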
# [15] = NCI Yeast Anticancer Drug Screen. Data for the mlh1 rad18 strain (AID 175); conditions: S. cerevisiae mlh1 rad18 strain growth inhibition, hits give high values
# Outline: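 A repair-deficient yeast strain is exposed to test compound, and growth is scored relative to vehicle-treated controls.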
# [16] = NCI Yeast Anticancer Drug Screen. Data for the rad18 strain (AID 177); conditions: S. cerevisiae rad18 mutant growth inhibition, hits give high values
# Outline: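 DNA-repair-defective yeast; compound treatment; growth inhibition scored against vehicle.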
# [17] = at 5.0 µM (retest, dose inferred, filed as 0.5)
# [18] = at 50.0 µM (retest, dose inferred, filed as 5.0)
smiles,measurement,setting,value
CCCCOC(=O)Nc1ccc(C)c(NC(=O)OCCCC)c1,growth inhibition,[1]; at 1.2 µM,-4%
same,growth inhibition,[1]; at 3.7 µM,-1%
same,growth inhibition,[1]; at 11.0 µM,15%
same,growth inhibition,[1]; at 33.0 µM,26%
same,growth inhibition,[1]; at 100.0 µM,34%
same,growth inhibition,[2]; at 1.2 µM,-6%
same,growth inhibition,[2]; at 3.7 µM,-2%
same,growth inhibition,[2]; at 11.0 µM,-7%
same,growth inhibition,[2]; at 33.0 µM,46%
same,growth inhibition,[2]; at 100.0 µM,12%
same,growth inhibition,[3]; at 1.2 µM,2%
same,growth inhibition,[3]; at 3.7 µM,5%
same,growth inhibition,[3]; at 11.0 µM,27%
same,growth inhibition,[3]; at 33.0 µM,36%
same,growth inhibition,[3]; at 100.0 µM,44%
same,growth inhibition,[4]; at 1.2 µM,-9%
same,growth inhibition,[4]; at 3.7 µM,-8%
same,growth inhibition,[4]; at 11.0 µM,-4%
same,growth inhibition,[4]; at 33.0 µM,8%
same,growth inhibition,[4]; at 100.0 µM,18%
same,growth inhibition,[5]; at 1.2 µM,-5%
same,growth inhibition,[5]; at 3.7 µM,-3%
same,growth inhibition,[5]; [17],3%
same,growth inhibition,[5]; at 11.0 µM,9%
same,growth inhibition,[5]; at 33.0 µM,19%
same,growth inhibition,[5]; [18],78% (active)
same,growth inhibition,[5]; at 50.0 µM,89.9% (active)
same,growth inhibition,[5]; at 100.0 µM,42%
same,growth inhibition,[6]; at 1.2 µM,-6%
same,growth inhibition,[6]; at 3.7 µM,-11%
same,growth inhibition,[6]; [17],-2%
same,growth inhibition,[6]; at 11.0 µM,-6%
same,growth inhibition,[6]; at 33.0 µM,7%
same,growth inhibition,[6]; [18],69%
same,growth inhibition,[6]; at 50.0 µM,94.3% (active)
same,growth inhibition,[6]; at 100.0 µM,22%
same,growth inhibition,[7]; at 1.2 µM,-3%
same,growth inhibition,[7]; at 3.7 µM,-3%
same,growth inhibition,[7]; at 11.0 µM,2%
same,growth inhibition,[7]; at 33.0 µM,11%
same,growth inhibition,[7]; at 100.0 µM,15%
same,growth inhibition,[8]; [17],1%
same,growth inhibition,[8]; [18],82% (active)
same,growth inhibition,[8]; at 50.0 µM,88.6% (active)
same,growth inhibition,[9]; at 1.2 µM,-11%
same,growth inhibition,[9]; at 3.7 µM,-19%
same,growth inhibition,[9]; at 11.0 µM,11%
same,growth inhibition,[9]; at 33.0 µM,31%
same,growth inhibition,[9]; at 100.0 µM,38%
same,growth inhibition,[10]; [17],-4%
same,growth inhibition,[10]; [18],79% (active)
same,growth inhibition,[10]; at 50.0 µM,91.9% (active)
same,growth inhibition,[11]; at 1.2 µM,-8%
same,growth inhibition,[11]; at 3.7 µM,-9%
same,growth inhibition,[11]; [17],-2%
same,growth inhibition,[11]; at 11.0 µM,-8%
same,growth inhibition,[11]; at 33.0 µM,3%
same,growth inhibition,[11]; [18],72% (active)
same,growth inhibition,[11]; at 50.0 µM,94.5% (active)
same,growth inhibition,[11]; at 100.0 µM,8%
same,growth inhibition,[12]; at 1.2 µM,-4%
same,growth inhibition,[12]; at 3.7 µM,-4%
same,growth inhibition,[12]; at 11.0 µM,6%
same,growth inhibition,[12]; at 33.0 µM,52%
same,growth inhibition,[12]; at 100.0 µM,29%
same,growth inhibition,[13]; at 1.2 µM,-8%
same,growth inhibition,[13]; at 3.7 µM,-6%
same,growth inhibition,[13]; at 11.0 µM,1%
same,growth inhibition,[13]; at 33.0 µM,17%
same,growth inhibition,[13]; at 100.0 µM,36%
same,growth inhibition,[14]; at 1.2 µM,-4%
same,growth inhibition,[14]; at 3.7 µM,-5%
same,growth inhibition,[14]; at 11.0 µM,8%
same,growth inhibition,[14]; at 33.0 µM,47%
same,growth inhibition,[14]; at 100.0 µM,72% (active)
same,growth inhibition,[15]; [17],-1%
same,growth inhibition,[15]; [18],84% (active)
same,growth inhibition,[15]; at 50.0 µM,94.5% (active)
same,growth inhibition,[16]; at 1.2 µM,-5%
same,growth inhibition,[16]; at 3.7 µM,-8%
same,growth inhibition,[16]; at 11.0 µM,12%
same,growth inhibition,[16]; at 33.0 µM,31%
same,growth inhibition,[16]; at 100.0 µM,50%
